Test [1] deals with MCC-13. The test is described as follows: qHTS assay to identify novel small-molecules to repurpose for Merkel cell carcinoma treatment (AID 1296009). Note: nearly all actives have a fitted effect of over 60% in size. As to conditions: MCC and control cell lines, CellTiter-Glo viability, 72 h; series mostly up to 46 µM. An outline of the steps: (§1)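 After compound transfer in DMSO, plates were kept 72 hr at 37 degree celsius. Luminescent ATP signal from CellTiter-Glo served as viability measure, normalized against DMSO and no-cell controls.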

Test [2] has as its system MCC-26. The description is as above. Particulars: MCC and control cell lines, CellTiter-Glo viability, 72 h; series mostly up to 46 µM. An outline of the steps:
as §1
On the technique in general: Cellular ATP, detected with luciferase, serves as a proxy for viable cell number.

Test [3] relates to MKL-1. Described as above. Particulars: MCC and control cell lines, CellTiter-Glo viability, 72 h; series mostly up to 46 µM. A digest of the protocol:
as §1

The test system of test [4] is UISO. The description is as above. As to conditions: MCC and control cell lines, CellTiter-Glo viability, 72 h; series mostly up to 46 µM. An outline of the steps: as §1
For test [5], the system named is C33A. Briefly: Primary qHTS to identify gynecologic anti-cancer compounds using libraries of approved drugs and bioactive compounds (AID 1345084). Note: nearly all actives have a fitted effect of over 55% in size. Particulars: Gynecologic cancer cell panel viability, ATPlite luminescence, 48 h; series mostly up to 57.5 µM. An outline of the steps:
(§2)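 Cells, 1,000 per well, plated 16 h, then exposed 48 h at 37 C to compounds. Viability by ATPlite luminescence after 15 min at room temperature.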
In general terms: Quantitative high-throughput screening tests each substance at several concentrations.

The test system of test [6] is CAOV3. Described as above. Particulars: Gynecologic cancer cell panel viability, ATPlite luminescence, 48 h; series mostly up to 57.5 µM. An outline of the steps: as §2
Test [7] concerns CASKI. The description is as above. Particulars: Gynecologic cancer cell panel viability, ATPlite luminescence, 48 h; series mostly up to 57.5 µM. An outline of the steps:
as §2

For test [8], the system named is Es-2. The description is as above. As to conditions: Gynecologic cancer cell panel viability, ATPlite luminescence, 48 h; series mostly up to 57.5 µM. An outline of the steps:
as §2

The test system of test [9] is HeLa. Described as above. Particulars: Gynecologic cancer cell panel viability, ATPlite luminescence, 48 h; series mostly up to 57.5 µM. An outline of the steps:
as §2

Test [10] relates to Hek293T. Described as above. As to conditions: Gynecologic cancer cell panel viability, ATPlite luminescence, 48 h, control line for the selectivity index; series mostly up to 57.5 µM. An outline of the steps:
as §2

Test [11] concerns JEG-3. Described as above. As to conditions: Gynecologic cancer cell panel viability, ATPlite luminescence, 48 h; series mostly up to 57.5 µM. A digest of the protocol: as §2
Test [12] has as its system OV90. The test is described as above. As to conditions: Gynecologic cancer cell panel viability, ATPlite luminescence, 48 h; series mostly up to 57.5 µM. An outline of the steps: as §2
For test [13], the system named is PA-1. Described as above. Particulars: Gynecologic cancer cell panel viability, ATPlite luminescence, 48 h; series mostly up to 57.5 µM. An outline of the steps:
as §2

In test [14] the test system is SKOV3. The description is as above. Particulars: Gynecologic cancer cell panel viability, ATPlite luminescence, 48 h; series mostly up to 57.5 µM. An outline of the steps:
as §2

Test [15] concerns Tov-21-G. Described as above. Particulars: Gynecologic cancer cell panel viability, ATPlite luminescence, 48 h; series mostly up to 57.5 µM. A digest of the protocol:
as §2

The subject of test [16] is Tov112D. The test is described as above. Particulars: Gynecologic cancer cell panel viability, ATPlite luminescence, 48 h; series mostly up to 57.5 µM. An outline of the steps: as §2
Test [17] in a line: Drug repurposing screens with cells derived from glioblastoma tumor samples (AID 1345199). Note: nearly all actives have a fitted effect of over 40% in size. Particulars: GBM patient neurospheres viability, ATP luminescence, 48 h. A digest of the protocol:
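Four patient lines of CD133+ GBM neurospheres were screened at several concentrations; hits were retested in those lines plus three slower-growing GBM lines, using 48-hour treatment and ATP-based viability.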

Test [18] has as its system WaGa. The test is described as follows: qHTS assay to identify novel small-molecules to repurpose for Merkel cell carcinoma treatment (AID 1296009). Note: nearly all actives have a fitted effect of over 60% in size. Particulars: MCC and control cell lines, CellTiter-Glo viability, 72 h; series mostly up to 46 µM. A digest of the protocol: as §1
Test [19] relates to MKL-2. The description is as above. Particulars: MCC and control cell lines, CellTiter-Glo viability, 72 h; series mostly up to 46 µM. A digest of the protocol: as §1
Setting [20] is: at 45.9 µM (top of the series), tumour line B.
[21] abbreviates: at 45.9 µM (top of the series), tumour line D.
[22] abbreviates: at 46 µM (top of the series), tumour line A.
Where [23] appears, read: at 46.1 µM (top of the series), tumour line C.

Several values for one entry are separate records, joined by “and”; a condition that tells them apart may be missing. Identical values can stand only once. Results filed as inconclusive are left out. Where a structure was tested more than once in an assay, its records may differ in their call. Unmarked numbers belong to inactive results. Activity calls are given as the source filed them. Calls come from the whole dose curve; as a rule, active = well fitted curve in the direction sought with a large enough effect; inconclusive = small, poorly fitted or top-dose-only effect, or another doubt; inactive = no such curve, though single readings can be large; an effect the other way counts as inactive or inconclusive.
% is set by controls: 0 for no effect and ±100 for the full control effect; potency is the fitted concentration of half-maximal effect.

With `Nc1ncnc2c1ncn2[C@@H]1O[C@H](CO)[C@@H](O)[C@H]1O`, the Potency entry in test [1], in [2], in test [3], in test [4], in [5] and in test [6] was “inactive” in each case. Besides, the Potency result in test [7], in [8], in test [9], in test [10], in test [11] and in test [12] was “inactive” throughout. Also, the Potency entry in [13], in test [14], in test [15] and in test [16] was “inactive” throughout. The activity, negative = cell killing was 4.34% in [17] (setting [20]), 12.4% in [17] (setting [21]), -12.9% in test [17] (setting [22]) and -3.63% in test [17] (setting [23]).
In the case of `CCCCN(CCCC)CC(O)c1cc(Cl)cc2c1-c1ccc(Cl)cc1/C2=C/c1ccc(Cl)cc1` (stereo not given), the Potency result in test [1], in test [2], in [18], in test [5], in test [7] and in test [8] was “inactive” throughout. The Potency result in test [9], in test [10], in test [11], in test [13], in [15] and in test [16] was “inactive” throughout.
For the compound `CSc1ccc2c(c1)C(N1CCN(C)CC1)Cc1ccccc1S2` (stereo not given), the Potency result in test [1], in test [2], in test [5], in test [7], in test [8] and in [9] was “inactive” each time. The Potency entry in test [10], in [11], in [13], in test [15] and in test [16] was “inactive” throughout.
As to `CN(C)CCN(Cc1ccccc1)c1ccccn1`, the Potency result in test [1], in test [3], in test [19], in test [4], in test [18] and in [5] was “inactive” in each case. Further, the Potency entry in test [6], in [7], in [8], in [9], in test [11] and in test [12] was “inactive” throughout. Also, the Potency entry in [13], in [14], in test [15] and in test [16] was “inactive” throughout. In addition, the activity, negative = cell killing was -8.05% in [17] (setting [20]) and -4.16% in [17] (setting [23]). Also, the Potency in test [17] (tumour line A) is 5.62 µM (active).
With `Cc1ncc(COP(=O)(O)O)c(C=O)c1O`, the Potency result in test [1], in [3], in test [19], in test [4], in [18] and in test [5] was “inactive” in each case. Moreover, the Potency result in test [6], in test [7], in [8], in test [9], in [10] and in test [11] was “inactive” in each case. For the same compound, the Potency result in test [12], in [13], in [14], in [15] and in test [16] was “inactive” throughout. The activity, negative = cell killing was -4.54% in test [17] (setting [20]), 0.448% in [17] (setting [21]), -18.9% in test [17] (setting [22]) and 13% in test [17] (setting [23]).
For `CC(=O)O[C@@]12CO[C@@H]1C[C@H](O)[C@@]1(C)C(=O)[C@H](O)C3=C(C)[C@@H](OC(=O)[C@H](O)[C@@H](NC(=O)OC(C)(C)C)c4ccccc4)C[C@@](O)([C@@H](OC(=O)c4ccccc4)[C@H]21)C3(C)C`, the Potency entry in [19], in test [5], in test [6], in test [7], in test [10] and in test [11] was “inactive” in each case. The Potency result in test [12] and in [16] was “inactive” each time. In addition, the activity, negative = cell killing was -12.5% and -11.2% in [17] (setting [20]); -11.2% and -24.9% in test [17] (setting [21]). The Potency in [17] (tumour line A) is 10 µM (active).
For the compound `CC1=C(/C=C/C(C)=C/C=C/C(C)=C/C(=O)O)C(C)(C)CCC1`, the Potency entry in test [1], in test [4], in test [5], in test [6], in test [7] and in [8] was “inactive” in each case. In addition, the Potency entry in test [9], in test [10], in [11], in test [12], in test [13] and in [14] was “inactive” each time. Moreover, the Potency result in test [15] and in test [16] was “inactive” throughout. Besides, the activity, negative = cell killing was -21.7% in test [17] (setting [20]), -18.7% in test [17] (setting [21]) and -15.9% in test [17] (setting [23]).
As for `Cc1ccc2nc(N)[nH]c(=O)c2c1Sc1ccncc1`, the Potency entry in test [2], in test [3], in test [5], in [6], in test [8] and in test [10] was “inactive” in each case. The Potency entry in test [12], in test [13], in test [14] and in test [15] was “inactive” in each case. In addition, the Potency was 3.35 µM (active) in [18], 6.31 µM (active) in [11], 3.55 µM (active) in test [16] and 7.08 µM (active) in test [17] (tumour line A). In addition, the activity, negative = cell killing in test [17] (setting [21]) was -18.7%; in [17] (setting [23]), -42.8%.
As to `CSc1ccc2c(c1)N(CCC1CCCCN1C)c1ccccc1S2` (stereo not given), the Potency in [1] is 26.6 µM (active); in test [3], 11.9 µM (active); in test [19] it was 3.35 µM (active); in test [4], 26.6 µM (active); in [18] it was 23.7 µM (active); in test [16] it was 28.2 µM (active). Moreover, the figures for the Potency in test [17] (tumour line A), in [17] (tumour line B) and in test [17] (tumour line D) were 2.82 µM (active), 20 µM (active) and 5.01 µM (active), respectively. Also, the Potency result in [8], in test [9] and in test [10] was “inactive” each time. For the same compound, in test [17] (setting [23]), the activity, negative = cell killing was -0.209%.
Take `CC(=O)OCC(=O)[C@@]1(O)CC[C@H]2[C@@H]3CCC4=CC(=O)CC[C@]4(C)[C@H]3C(=O)C[C@@]21C`: the Potency result in test [5], in [6], in test [7], in test [8], in test [9] and in test [10] was “inactive” in each case. The Potency entry in test [11], in [12], in test [13], in test [14], in [15] and in test [16] was “inactive” throughout. Besides, the activity, negative = cell killing in test [17] (setting [20]) is -22%. For the same compound, the Potency in [17] (tumour line A) was 25.1 µM (active).
`CC(=O)Nc1ccc(/C=N/NC(N)=S)cc1`: the Potency entry in test [1], in test [3], in [19], in test [4], in [18] and in test [5] was “inactive” in each case. In addition, the Potency entry in [6], in test [7], in test [8], in [9], in test [10] and in [11] was “inactive” in each case. Further, the Potency entry in [12], in test [13], in test [15] and in test [16] was “inactive” each time. Also, the activity, negative = cell killing in test [17] (setting [20]) is -6.76% and -4.79%; in [17] (setting [21]) it was -13.7% and -15.9%; in [17] (setting [22]), -28.2%; in [17] (setting [23]), -27.6% and -20.2%.
`O=C1Nc2ccc(Cl)cc2[C@@](C#CC2CC2)(C(F)(F)F)O1`: the Potency entry in test [2], in test [5], in [6], in test [7], in test [8] and in test [9] was “inactive” each time. The Potency result in [10], in test [11], in [12], in test [13], in [14] and in test [15] was “inactive” throughout. Moreover, the Potency entry in [16] was “inactive”. The values for the activity, negative = cell killing in [17] (setting [20]) and in test [17] (setting [23]) were -20.8% and -5.83%, respectively. Besides, the Potency in [17] (tumour line A) is 17.8 µM (active).
Regarding `COc1cc(C)c(Cc2cnc(N)nc2N)cc1OC`, the Potency result in test [1], in [3], in [19], in test [4], in [18] and in test [5] was “inactive” throughout. Moreover, the Potency entry in [6], in [7], in test [8], in test [9], in test [10] and in [11] was “inactive” in each case. Also, the Potency entry in [12], in [13], in test [14], in [15] and in [16] was “inactive” each time. The activity, negative = cell killing in test [17] (setting [20]) was -4.72%; in test [17] (setting [21]), -19.5%; in test [17] (setting [23]) it was -26.1%.

The record behind these values is PubChem BioAssay (NCATS).
